In the library only some 1.3% were active in any assay of this set; here they are far more common.
TSG101-PTAP inh – TSG101-PTAP interaction inhibition, HIV-1 budding; AID 1347069; Q99816; Potency, µM (titrated, usually from 115 µM), hits mostly inhibitors; Fluorescence polarization, FITC-PTAP peptide/Tsg101, 20 min; 44,000 tested, under 10 active
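Compounds pinned into 10 uM Tsg101 binding domain, then 50 nM FITC-PTAP peptide added in pH 7.5 HEPES buffer; FP read after 20 min, room temperature. Total S+P intensity flags fluorescent compounds; active cut-off <25 µM, efficacy <60%.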
HTT prom inh – inhibitors of huntingtin promoter activity; AID 1508623; HEK293 HTT promoter firefly luciferase reporter, 24 h; 48,000 tested, 0.93% active; Potency, µM (series often up to 57.5 µM), usual class: inhibitors; further: nearly all actives have a fitted effect of over 50% in size
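Quantitative HTS used concentration series of up to 57.5 uM final on HEK293 luciferase reporter cells, 24 h at 37 degrees C. Readout was Dual-Glo firefly luminescence.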
HTT-AS act – HTT-AS promoter activation; HEK293 HTT-AS promoter firefly luciferase reporter, 24 h; response scale: percent change from vehicle, -100% = no light; Potency, µM (doses to about 57.5 µM), hits mostly activators; 48,000 tested, 0.24% active; AID 1508624; further: nearly all actives have a fitted effect of over 55% in size
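Firefly luciferase signal from promoter-reporter HEK293 cells was scaled between vehicle (0%) and zero RLU (-100%). Compounds were tested at final concentrations of up to 57.5 uM over 24 h at 37 degrees C. PTC124 at 50 uM final served as control inhibitor.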
FH mod – Identification of activators of human fumarate hydratase by quantitative high-throughput screening | AID 1347055, 2019 | FH coupled MDH/diaphorase resazurin fluorescence, 15 min | Fumarate hydratase, mitochondrial (Homo sapiens), P07954 | 54,000 tested, 0.22% active | Potency, µM (top dose mostly 79.9 µM), most hits filed as inhibitors; further: the screen sought activators but most active calls are inhibition curves; nearly all actives have a fitted effect of over 45% in size
Target sequence (P07954 whole entry, looked up): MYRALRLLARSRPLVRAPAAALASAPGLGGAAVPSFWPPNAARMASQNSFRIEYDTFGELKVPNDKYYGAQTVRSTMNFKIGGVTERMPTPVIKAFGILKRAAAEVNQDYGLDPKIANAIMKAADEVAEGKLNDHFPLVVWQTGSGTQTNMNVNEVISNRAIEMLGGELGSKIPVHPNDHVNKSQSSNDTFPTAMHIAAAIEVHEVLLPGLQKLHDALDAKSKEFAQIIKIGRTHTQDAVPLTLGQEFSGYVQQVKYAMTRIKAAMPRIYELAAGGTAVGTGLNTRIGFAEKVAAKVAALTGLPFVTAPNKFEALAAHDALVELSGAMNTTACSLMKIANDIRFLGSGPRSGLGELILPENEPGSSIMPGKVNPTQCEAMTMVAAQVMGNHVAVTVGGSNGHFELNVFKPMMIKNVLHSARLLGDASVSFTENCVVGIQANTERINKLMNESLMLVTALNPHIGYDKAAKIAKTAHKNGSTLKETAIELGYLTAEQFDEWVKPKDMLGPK
A number is an active result; - = inactive; ? = inconclusive; . = not tested or not shown. The call rests on the fitted dose curve; in most records, active means well fitted curve in the direction sought with a large enough effect; inconclusive means small, poorly fitted or top-dose-only effect, or another doubt; inactive means no such curve, though single readings can be large; an effect the other way counts as inactive or inconclusive.

SMILES	TSG101-PTAP inh	HTT prom inh	HTT-AS act	FH mod
CCOc1ccc(CCNC(=O)CCCc2cc(-c3ccc(OCC)cc3)on2)cc1	-	0.32µM	-	-
CC1(c2ccccc2)CC(C)(C)N(C(=O)c2cccc(Cl)c2)c2ccccc21 (stereo unspecified)	-	?	-	-
CC(=O)c1cccc(NS(=O)(=O)c2cccc(S(=O)(=O)c3ccc(Br)cc3)c2)c1	-	31.6µM	-	-
CN(C)CCOc1ccc(-c2nc(-c3ccc4c(c3)CC/C4=N/O)c(-c3ccncc3)[nH]2)cc1	.	.	.	-
O=C(Nc1ccc(Cl)cc1)c1cc(S(=O)(=O)N2CCCc3ccccc32)ccc1F	-	25.1µM	-	-
CCCCCCCCCCCCCC#CC(=O)[C@@H]1COC(C)(C)N1C(=O)OC(C)(C)C	.	.	.	-
CN(c1ccc(F)cc1)S(=O)(=O)N1CCCC(C(=O)NCc2ccccc2Cl)C1 (stereo unspecified)	-	?	-	-
C/C=C/C=C/C=C/C(=O)O[C@@H]1C=C2COC(=O)[C@]2(O)[C@@]2(C)CCCC(C)(C)[C@H]12	.	.	.	-
OCCCc1ccccc1	.	-	-	-
CCOC(=O)C1CCCN(C(=O)c2cc3c(Cl)nc4ccccc4c3s2)C1 (stereo unspecified)	-	5µM	-	-
COc1cccc(CN(C(=O)c2oc3cc(C)ccc3c2C)C2CCS(=O)(=O)C2)c1 (stereo unspecified)	-	-	-	32µM
Fc1ccc(-n2ncc3c(NCCCn4ccnc4)ncnc32)cc1	-	-	2.82µM	-
N#Cc1c(-n2ncnc2-c2ccccc2C(F)(F)F)sc2c1CCCCC2	-	1.1µM	-	-
Cc1cc(C(=O)Nc2nc3cccc(Cl)c3n2C2CCCCN(C(=O)/C=C/CN(C)C)C2)ccn1 (stereo unspecified)	.	.	.	-
CC1=C(C(=O)OC2CCCCC2)C(c2ccc([N+](=O)[O-])cc2)C2=C(CC(C)(C)CC2=O)N1 (stereo unspecified)	.	.	.	-
CCCCCCCCC(=O)N[C@H](CN1CCCC1)[C@H](O)c1ccc2c(c1)OCCO2	.	.	.	-
Cc1ccc(C)c(N2CCN(S(=O)(=O)c3cc(C(=O)Nc4ccc(Oc5ccccc5)cc4)ccc3F)CC2)c1	-	2µM	-	-
Cc1ccccc1N1CCN(S(=O)(=O)C[C@]23CC[C@H](C[C@@H]2NC(=O)[C@@H](N)CCS(C)(=O)=O)C3(C)C)CC1	.	.	.	-
COc1ccc(NCc2cccn2-c2nnc(N3CCOCC3)s2)cc1OC	-	?	-	?
O=C1c2ccccc2-c2nc3nnnn3nc21 (tested in a mixture with another compound)	.	.	.	0.891µM
Cc1ccc(NC(=O)c2ccc(F)c(S(=O)(=O)N3CCc4ccccc4C3)c2)cc1F	-	?	-	?
CC/C=C/CC1=C(CCCCC(CCC(=O)O)OC(C)=O)CCC1=O (stereo unspecified)	.	.	.	-
COc1ccc(NCc2cccn2-c2nnc(N3CCCCC3)s2)cc1OC	-	7.94µM	-	?
COC(=O)c1ccc(NC(=O)n2ncc3c(C)cccc32)cc1	-	-	?	-
COc1ccc(CC(NC(C)=O)C(=O)O)cc1 (stereo unspecified)	.	.	.	-
SMILES	TSG101-PTAP inh	HTT prom inh	HTT-AS act	FH mod
O=C(Nc1nc2c(F)cc(F)cc2s1)c1ccc(S(=O)(=O)N2CCc3ccccc32)cc1	-	22.4µM	-	-
O=C(Nc1ccc(Br)cc1)c1ccc(F)c(S(=O)(=O)N2CCc3ccccc32)c1	-	14.1µM	-	-
Cc1ccc(NC(=O)c2cc(S(=O)(=O)NCCC3=CCCCC3)ccc2F)cc1F	-	11µM	-	?
COc1cc(CNC(=O)c2ccc3nc(Cc4ccccc4)oc3c2)cc(OC)c1OC	-	14µM	-	?
COc1ccc(N2CCN(C(=O)c3cn(CC(C)C)c(=O)c4c3c3ccccc3n4C)CC2)cc1	-	-	-	31.6µM
CC1=CC(=O)C(C(C)C)=C/C1=N/OC(=O)c1ccccc1C	.	.	.	-
Cc1cc(NC(=O)c2cc(Cl)ccc2Cl)ccc1-c1cc2ccccc2oc1=O	-	10µM	-	-
O=c1[nH]c(=S)[nH]c(-c2ccccc2)c1Cc1c(O)ccc2ccccc12	.	.	.	20µM
COc1ccc(C)c2sc(NC(=O)c3ccncc3)nc12	.	.	.	-
O=C(CSc1nnc(-c2ccccc2F)o1)Nc1ccccc1Cl	-	-	2.2µM	-
COc1ccc2sc(N(Cc3cccnc3)C(=O)c3cccs3)nc2c1	-	14µM	-	-
CCc1nn2c(=O)cc(COC(=O)C(c3ccccc3)c3ccccc3)nc2s1	-	-	-	-
COc1cccc(NCc2cccn2-c2nnc(N3CCC(C)CC3)s2)c1	-	10µM	-	-
COc1cc(CNC(=O)c2ccc3nc(CCc4ccccc4)oc3c2)cc(OC)c1OC	-	?	-	-
NC(=O)C(CCC(F)(F)F)N(Cc1ccc(-c2ncon2)cc1F)S(=O)(=O)c1ccc(Cl)cc1 (stereo unspecified)	.	.	.	-
COc1ccc(NC(=O)CCc2nnc3n(C)c(=O)c4sccc4n23)cc1	-	-	-	-
O=C(Nc1nc2c(F)cccc2s1)c1ccc(S(=O)(=O)N2CCCc3ccccc32)cc1	-	-	-	-
CCOc1ccc2nc(N(Cc3cccnc3)C(=O)c3cccs3)sc2c1	-	-	?	-
Cc1cccc(N2CCN(S(=O)(=O)c3csc(C(N)=O)c3)CC2)c1C	-	14.1µM	-	-
CCOc1ccc(CCNC(=O)CCCn2c(=O)c3cccn3c3ccccc32)cc1	-	-	-	-
C=C1C(=O)O[C@@H]2C[C@H](C)C3=CC(=O)[C@H](O)[C@@]3(C)C[C@H]12	.	.	.	-
Cc1ccc(NC(=O)c2ccc(F)c(S(=O)(=O)NCCc3ccccc3)c2)cc1F	-	28µM	-	?
NC1CCC(N[C@@H]2C[C@H]2c2ccccc2)CC1 (stereo partly specified)	.	.	.	-
CC(=O)c1ccc(NC(=O)CC2Nc3cc(C)c(C)cc3NC2=O)cc1 (stereo unspecified)	-	?	-	-
O=C(c1cc2c(Cl)nc3ccccc3c2s1)N1CCCCC1	-	-	-	-
SMILES	TSG101-PTAP inh	HTT prom inh	HTT-AS act	FH mod
O=C(/C=C/c1ccc(O)cc1)OC[C@H]1O[C@@H](OC(=O)/C=C/c2ccccc2)[C@H](O)[C@@H](O)[C@@H]1O	.	.	.	-
Cc1ccc(CN2CCCn3nc(C(=O)NCc4ccc(OC(C)C)cc4)cc3C2=O)cc1	-	17.8µM	-	-
CN(CCc1ccc(Nc2ncc(-c3cccnc3)s2)cc1)Cc1ccccc1	.	.	.	-
Cc1ccc2nc(-c3ccccn3)c(Nc3ccccc3C)n2c1	-	35µM	-	?
CC(=O)Nc1cccc2c1c(Sc1ccc(Cl)cc1)c(C)n2CC(=O)O	.	.	.	-
Cc1ccc(-n2ncc3c(NCCCn4ccnc4)ncnc32)cc1C	-	-	-	-
COCCn1c2c([n+](Cc3cnccn3)c1C)C(=O)c1ccccc1C2=O	.	?	-	21.7µM
Cc1cccc(N2CCN(C(=O)c3cc4c(=O)[nH]c5ccc(C)cc5c4s3)CC2C)c1 (stereo unspecified)	-	12.6µM	-	?

Screens deposited in PubChem BioAssay by National Center for Advancing Translational Sciences (NCATS).
